Compound activity deposited in PubChem by National Center for Advancing Translational Sciences (NCATS).
Sampled rows, rich in hits. Any-hit rate of the full collection: about 19%.
TGFb SMAD3 inh – qHTS for Inhibitors of TGF-b; HepG2 CAGA-GFP TGF-b/SMAD3 reporter, GFP fluorescence, 18 h; TGF-beta stimulated, 500 pg/mL final; Potency, µM (top dose mostly 46.1 µM), usual class: inhibitors; 410,000 tested, 1.2% active; further: nearly all actives have a fitted effect of over 65% in size
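First, reporter cells (HEPG2 CAGA-GFP) rested 2 h at 37 degrees C. Next, compounds were pinned in and TGF-beta added to 500 pg/mL final. After 18 h, GFP was imaged per cell and summed per well.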
HepG2 viability – qHTS for Inhibitors of TGF-b: Cytotox Counterscreen; HepG2 CAGA-GFP viability, ATP luminescence, 18 h; Potency, µM (top dose mostly 46.1 µM), hits mostly cytotoxic; 410,000 tested, 0.76% active
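HepG2 CAGA-GFP cells (1000/well, DMEM with 1% FBS) received compound, then TGF-beta at 500 pg/mL final, and were incubated 18 hours at 37 degrees C. Viability was read by CellTiter-Glo luminescence. Media-only wells were set as complete cell-killing and DMSO as no toxicity.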
TDP1 cell noCPT – qHTS for Inhibitors of human tyrosyl-DNA phosphodiesterase 1 (TDP1): qHTS in cells in absence of CPT. DT40 Tdp1-/- hTDP1 cells, no CPT, ATP luminescence, 48 h. Potency, µM (series often up to 46.2 µM), usual class: inhibitors. 420,000 tested, 15% active; further: nearly all actives have a fitted effect of over 55% in size
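DT40 Tdp1-/-;hTDP1 cells, no CPT (DMSO vehicle only), 400 cells/well; compounds pin-transferred; ≥48 hr, 37 °C; CellTiter-Glo 30 min RT dark, luminescence read.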
DT40 TDP1 CPT – qHTS for Inhibitors of human tyrosyl-DNA phosphodiesterase 1 (TDP1): qHTS in cells in presence of CPT; chicken DT40 Tdp1-/-;hTDP1 cells + 20 nM CPT, ATP luminescence, 48 h; Potency, µM (series often up to 46.2 µM), actives largely listed as inhibitors; 420,000 tested, 12% active; AID 686979, 2013; further: nearly all actives have a fitted effect of over 55% in size
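Cell growth measured by CellTiter-Glo luminescence after a minimum 48 h, 37 C compound exposure with 20 nM CPT in Tdp1-knockout DT40 cells stably expressing hTDP1, seeded 400/well; qHTS titration format.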
IL1B secr inh – qHTS for Inhibitors of Inflammasome Signaling: IL-1-beta AlphaLISA Primary Screen. THP-1 LPS/ATP IL-1B secretion, AlphaLISA, 16 h; active compounds read low. activity change, % at 57.5 µM. 360,000 tested, 4.7% active. AID 743279, 2014; in the data active means activity change below about -50%; inconclusive means mostly about -30% to -49%
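THP-1 cells pretreated 1 hr with compounds (up to 57.5 uM final), then stimulated with LPS (250 ng/mL final) plus ATP (1.25 mM final); secreted IL-1B measured by AlphaLISA after 16 hr, decreased signal indicating inhibition.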
S-ASM inh – Inhibitors of Secretory Acid Sphingomyelinase (S-ASM): qHTS; Sphingomyelin phosphodiesterase (Homo sapiens), P17405; placental ASM, HMU-PC fluorogenic substrate, 60 min; Potency, µM (highest dose often 57.5 µM), actives largely listed as inhibitors; 340,000 tested, 0.006% active
Target sequence (P17405 47-631 limits assumed): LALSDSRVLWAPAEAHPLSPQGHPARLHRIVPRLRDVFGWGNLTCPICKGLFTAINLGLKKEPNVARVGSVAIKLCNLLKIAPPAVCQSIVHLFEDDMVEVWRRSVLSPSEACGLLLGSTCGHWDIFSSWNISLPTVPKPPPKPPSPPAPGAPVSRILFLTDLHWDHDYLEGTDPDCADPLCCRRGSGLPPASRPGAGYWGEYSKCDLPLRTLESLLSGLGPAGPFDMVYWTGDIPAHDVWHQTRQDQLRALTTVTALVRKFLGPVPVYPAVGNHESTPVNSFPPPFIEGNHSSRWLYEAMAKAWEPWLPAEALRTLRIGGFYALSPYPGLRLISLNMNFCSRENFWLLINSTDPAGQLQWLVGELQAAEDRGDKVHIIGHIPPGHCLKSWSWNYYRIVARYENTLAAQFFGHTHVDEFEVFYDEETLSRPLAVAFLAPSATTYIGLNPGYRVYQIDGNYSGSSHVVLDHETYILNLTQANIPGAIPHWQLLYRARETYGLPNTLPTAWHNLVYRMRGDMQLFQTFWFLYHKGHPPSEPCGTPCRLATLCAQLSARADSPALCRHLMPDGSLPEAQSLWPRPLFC
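Fluorescence read-out (Ex 386 nm, Em 447 nm) after stopping the reaction at pH 10. Enzyme: ASM from human placenta; substrate HMU-PC0, 9 uM final; 60 min, 37 °C. Compound preincubation 10 min, ambient temperature.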
A number is an active result; n = inactive; u = inconclusive; x = no result given; [ ] = remark or other dose. Unless noted, the call rests on the fitted dose curve; in most records, active means well fitted curve in the direction sought with a large enough effect; inconclusive means small, poorly fitted or top-dose-only effect, or another doubt; inactive means no such curve, though single readings can be large; an effect the other way counts as inactive or inconclusive.

SMILES	TGFb SMAD3 inh	HepG2 viability	TDP1 cell noCPT	DT40 TDP1 CPT	IL1B secr inh	S-ASM inh
Cc1ccc(C(=O)Nc2cccc(C(O)c3ccccc3)c2)cc1 (configuration not stated)	n	n	u	n	-51.5	n
CCOC(=O)N1CCN(c2cc(C)c(C(C)=O)cc2F)CC1	n	n	u	u	n	n
O=C(CN1CCSC1=O)N1CCN(S(=O)(=O)c2ccc(F)cc2)CC1	n	n	n	n	n	n
N#Cc1c(C(F)(F)F)cc(-c2cccs2)nc1SCC(=O)Nc1ccc(Cl)cc1	n	n	u	16.4µM	x	x
CNc1snc(C)c1C(=O)OCC(=O)c1ccc(Cl)cc1	n	n	9.2µM	13µM	n	n
O=c1c(-c2ccc(F)cc2)nc2cnc(N3CCOCC3)nc2n1C[C@H]1CCCO1	x	x	n	n	x	x
Cc1ccc(CNC(=O)c2cccn2-c2nnc(N3CCCC3)s2)cc1	u	n	u	u	x	x
COc1ccc(OC)c(CCNC(=O)Cn2cccc2C(=O)c2ccccc2)c1	n	n	u	7.31µM	n	n
CC(C)C1C(=O)N(Cc2cn(CCC3OCCO3)nn2)CCS(=O)(=O)N1Cc1ccc(-c2ccc(Cl)c(Cl)c2)cc1 (configuration not stated)	u	n	0.92µM	2.1µM	n	x
CC1=CN2C(=NC(=O)CC2(C)C(=O)N(CC(=O)NC2CCCC2)Cc2ccc(Cl)cc2)C=C1 (configuration not stated)	n	n	n	n	n	n
O=C1CC(/C=C/c2ccc(Cl)cc2)=Nc2ccccc2N1	11µM	n	15µM	u	-94	n
O=C(O)CNS(=O)(=O)Cc1ccccc1	n	n	n	n	n	n
CCOc1cc(N2CCOCC2)c(OCC)cc1NC(=O)c1[nH]c(C)c(C(C)=O)c1C	n	n	5.8µM	8.2µM	n	n
COc1cccc(CNC(=O)c2cnc(N3CCCCC3)c3ccccc23)c1	n	n	u	15µM	x	x
Cc1ccc(C(=O)Nc2cccc(C(=O)NC3CCCC3)c2)cc1	n	n	16.4µM	u	n	n
Cc1c(C(=O)Nc2ccc3c(c2)OCO3)sc2nc(-c3ccccc3)cn12	n	n	u	u	n	n
Cc1c2cnccc2c(C)c2c1oc1ccccc12	u	n	23.1µM	u	-72.9	n
O=C(CSCc1ccco1)N1CCc2ccccc21	n	n	n	u	n	n
CC1CCN(c2ccc(S(=O)(=O)N3CCC(C)CC3)cc2N)CC1	u	n	16µM	21µM	n	n
Cc1ccc(S(=O)(=O)NCCc2nnc3ccc(SCc4ccccc4F)nn23)cc1	n	n	21µM	18µM	x	x
S=C(NCCCN1CCOCC1)N1CCN(c2nc(-c3ccc(Cl)cc3)cs2)CC1	13µM	11µM	4.1µM	7.3µM	-70	n
O=C(Nc1ccc(N2CCN(C(=O)c3cccs3)CC2)c(Cl)c1)c1cccnc1	n	n	u	u	-79	n
COc1ccc(CC(=O)NNC(=O)c2ccco2)cc1OC	n	n	n	n	n	n
COc1ccc(OC)c(NS(=O)(=O)c2c(C(=O)N3CCCCCC3)c(C)n(C)c2C)c1	n	n	n	n	n	n
Cc1ccc(-c2ccc(CN3C(C)C(=O)N(Cc4cn(Cc5ccco5)nn4)CCS3(=O)=O)cc2)c(C)c1 (configuration not stated)	u	n	u	u	-60.8	x
SMILES	TGFb SMAD3 inh	HepG2 viability	TDP1 cell noCPT	DT40 TDP1 CPT	IL1B secr inh	S-ASM inh
COc1ccc(CN2CCC(CO)(Cc3ccccc3C(F)(F)F)CC2)c(F)c1	u	n	18µM	16µM	u	n
COc1ccc(CCNC(=O)CSc2cc(=O)n(C)c3ccccc23)cc1OC	n	n	n	n	x	x
O=C(c1ccccn1)N1CCN(S(=O)(=O)c2ccc3ccccc3c2)CC1	n	n	n	n	n	n
CS(=O)(=O)N(CC(=O)NC1CCCCC1)Cc1ccc(F)cc1	n	n	n	n	n	n
COc1ccc(NC(=O)CCS(=O)(=O)c2nc(-c3ccc4c(c3)OCO4)cc(C(F)(F)F)n2)c(OC)c1	n	n	u	u	x	x
COc1ccc(CNc2oc(COc3cccc(C)c3)nc2C#N)cc1	u	n	u	4.1µM	x	x
Cc1nn(-c2nc(-c3ccco3)cc(C(F)(F)F)n2)c(C)c1Cl	n	n	n	n	n	n
COc1cc2nc(N3CCCC(O)C3)c(CNCc3ccccc3F)cc2c(OC)c1OC (configuration not stated)	x	x	n	n[9.04 µM]	x	x
CC(=O)c1ccc(-c2cnc3c(NC=O)cc(-c4ccc(S(C)(=O)=O)cc4)cn23)cc1	n	n	7.3µM	8.2µM	n	x
CCOc1ccc(NS(=O)(=O)c2cc(C(=O)NCCCN3CCCC3=O)ccc2C)cc1	n	n	n	n	n	n
COc1ccccc1-c1ncn(Cc2cccc(-c3ccccc3)c2)c1CC(C)C	x	x	18µM	21µM	-91	x
CS(=O)(=O)Nc1cccc(-c2ccc3ncnc(N4CCOCC4)c3c2)c1	x	x	13µM	4.1µM	x	x
O=C1CC(c2ccc3c(c2)OCCO3)Oc2ccc([N+](=O)[O-])cc21 (configuration not stated)	u	n	16µM	u	-69	n
CC(=O)Nc1ccc(Nc2ccc3nonc3c2[N+](=O)[O-])cc1	n	n	u	n	n	n
Cc1ccc(S(=O)(=O)c2nc(-c3ccco3)oc2SCC(=O)c2ccc(Cl)cc2)cc1	n	n	u	u	x	x
